Source: PubChem BioAssay (NCI)
This is part of a sample that, as a whole, favours compounds with a hit. Of some 79,000 tested, about 15% had one in any assay. Active and inactive are the calls of the source. Cut-off read from the data, not from the text of the source: active = growth inhibition above about 70%; inactive = the rest.

Experiment: NCI Yeast Anticancer Drug Screen. Data for the mlh1 rad18 strain (AID 175)
Conditions: S. cerevisiae mlh1 rad18 strain growth inhibition; at 5.0 µM (retest, dose inferred, filed as 0.5); hits give high values
In short: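 Inhibition values reflect reduced growth of mutant yeast versus vehicle-treated controls following compound exposure; the mutations affect DNA damage repair.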

| Structure (SMILES) | growth inhibition |
| --- | --- |
| OC1C2COc3nc4ccccc4n3C(O2)C1O (stereo not given) | -117% (inactive) |
| CN(C)CC1Cc2ccsc2C1=O (stereo not given) | 0% (inactive) |
| CCCC(O)C[N+](=O)[O-] (stereo not given) | 0% (inactive) |
| CC1=NC(C)=C(/C(C)=N/NC(=O)c2ccccc2O)C(C)/C1=C(/C)NNC(=O)c1ccccc1O (stereo not given) | 2% (inactive) |
| O=[N+]([O-])c1cccc(S(=O)(=O)N/N=C/c2cc(I)cc([N+](=O)[O-])c2O)c1 | 6% (inactive) |
| CNC(=O)OC(C)CN1c2ccccc2Sc2ccc(Cl)cc21 (stereo not given) | 19% (inactive) |
| O=[N+]([O-])c1ccc(NSc2ccccc2)cc1 | 6% (inactive) |
| CCOc1ccc2c(c1)nc1ccccc1[n+]2CC | -4% (inactive) |
| O=C1C=CC(=O)c2c(O)c(N3CCN(CCO)CC3)c(Cl)c(O)c21 | 41% (inactive) |
| O=C1CSC(c2cccc([N+](=O)[O-])c2)N1c1ccc(-c2ccc(-n3c(-c4ccccc4)nc4ccccc4c3=O)cc2)cc1 (stereo not given) | 9% (inactive) |
| CCC(=O)c1ccc2ccc3ccccc3c2c1 | 5% (inactive) |
| N#CSCc1c(Cl)cccc1Cl | 30% (inactive) |
| O=[N+]([O-])/C(C(Cl)=C(Cl)Cl)=C(/Sc1ccccc1)N1CCOCC1 | 15% (inactive) |
| COc1c2occc2c(OC)c2c(C)c(C(=O)OCCN3CCOCC3)oc12 | -5% (inactive) |
| COc1cnn(-c2ccccc2)c(=O)c1SCc1ccc(Cl)c(Cl)c1 | -4% (inactive) |
| COc1ccc(/C=C/c2c[n+]([O-])ccc2[N+](=O)[O-])cc1 | 46% (inactive) |
| CS(=O)(=O)OCCCN(CCCOS(C)(=O)=O)c1ccc(C=Nc2ccc(-c3csc(COc4ccc(Br)cc4Br)n3)cc2)cc1 | 17% (inactive) |
| O=C(Nc1ccccc1-c1nn(C(=S)Nc2ccccc2)c(=S)n(C(=S)Nc2ccccc2)c1=O)C(F)(F)F | 3% (inactive) |
| Cc1ccc(N=C(N)NN=C(c2ccc(Cl)cc2)c2ccc(Cl)cc2)cc1 | 5% (inactive) |
| Cc1cccc(C)c1N1C(=O)C(=O)C(c2nc3ccccc3s2)/C(=N/NC(=O)c2ccccc2O)C1=O (stereo not given) | 34% (inactive) |

| Structure (SMILES) | growth inhibition |
| --- | --- |
| CN(C)CC1CC/C(=C\c2ccc(O)cc2)C1=O (stereo not given) | 19% (inactive) |
| CCCCCC=C(c1cc(Br)cc(C(=O)O)c1O)c1cc(Br)cc(C(=O)O)c1O | 4% (inactive) |
| CCS(CC)(CC)CC1CCCC2=CCC(P(=O)(c3ccccc3)c3ccccc3)CC21 (stereo not given) | -9% (inactive) |
| Cc1c[n+](=O)c2ccccc2n1[O-] | -11% (inactive) |
| O=C1CC(=S)NC(=S)N1 | -3% (inactive) |
| CC1=NN(C(=O)c2ccc(Cl)cc2)C(=O)C1N=Nc1ccc(S(=O)(=O)Nc2ncccn2)cc1 (stereo not given) | 6% (inactive) |
| COC(=O)c1cc(=O)n(-c2ccccc2OC)c(SC)n1 | -2% (inactive) |
| CCCCN(CCCC)Cc1ccc(NC(C(=O)c2ccccc2)c2ccccc2)cc1 (stereo not given) | 22% (inactive) |
| Cn1cc(/C=C/[N+](=O)[O-])c2ccc(OCc3ccccc3)cc21 | 3% (inactive) |
| O=C(c1ccc([N+](=O)[O-])cc1)N1CCCSC1=S | 11% (inactive) |
| CCCCCCCCC(=O)NCCN(CCN)C(=O)CCCCCCCC | -68% (inactive) |
| Cc1nc2sc3c(c2c2nnnn12)CCCC3 | 7% (inactive) |
| CCC(CC)(C(=O)Nc1ccc2c(c1)c(=O)c1ccccc1n2C)C(=O)Nc1ccc2c(c1)c(=O)c1ccccc1n2C | -6% (inactive) |
| Cc1ccccc1N1CCN(c2c3c(nc4ccccc24)CCCCC3)CC1 | -4% (inactive) |
| O=C(Nc1ccccc1)c1cc(Cl)ccc1O | 21% (inactive) |
| CCCCCCCCCCCCCCCCCCOP(=O)([O-])OC1CC[N+](C)(C)CC1 | 97% (active) |
| CN(C)c1ccc(C(O)(Cc2cccc(C#N)c2)c2ccc(N(C)C)cc2)cc1 | -2% (inactive) |
| CC(=O)N1CCC(Cc2ccccc2)CC1 | -103% (inactive) |
| O=[N+]([O-])c1ccc(-n2ncc3cccnc32)c([N+](=O)[O-])c1 | 26% (inactive) |
| CC(C)OC(=O)c1ccc(NCC2=CC(=O)C=CC2=O)cc1Cl | 46% (inactive) |

Same assay, conditions: S. cerevisiae mlh1 rad18 strain growth inhibition; at 50.0 µM (retest, dose inferred, filed as 5.0); hits give high values

| Structure (SMILES) | growth inhibition |
| --- | --- |
| OC1C2COc3nc4ccccc4n3C(O2)C1O (stereo not given) | -118% (inactive) |
| CN(C)CC1Cc2ccsc2C1=O (stereo not given) | 93% (active) |
| CCCC(O)C[N+](=O)[O-] (stereo not given) | 14% (inactive) |
| CC1=NC(C)=C(/C(C)=N/NC(=O)c2ccccc2O)C(C)/C1=C(/C)NNC(=O)c1ccccc1O (stereo not given) | 2% (inactive) |
| O=[N+]([O-])c1cccc(S(=O)(=O)N/N=C/c2cc(I)cc([N+](=O)[O-])c2O)c1 | 8% (inactive) |
| CNC(=O)OC(C)CN1c2ccccc2Sc2ccc(Cl)cc21 (stereo not given) | 98% (active) |
| O=[N+]([O-])c1ccc(NSc2ccccc2)cc1 | 99% (active) |
| CCOc1ccc2c(c1)nc1ccccc1[n+]2CC | 20% (inactive) |
| O=C1C=CC(=O)c2c(O)c(N3CCN(CCO)CC3)c(Cl)c(O)c21 | 98% (active) |
| O=C1CSC(c2cccc([N+](=O)[O-])c2)N1c1ccc(-c2ccc(-n3c(-c4ccccc4)nc4ccccc4c3=O)cc2)cc1 (stereo not given) | 90% (active) |
| CCC(=O)c1ccc2ccc3ccccc3c2c1 | 64% (inactive) |
| N#CSCc1c(Cl)cccc1Cl | 48% (inactive) |
| O=[N+]([O-])/C(C(Cl)=C(Cl)Cl)=C(/Sc1ccccc1)N1CCOCC1 | 98% (active) |
| COc1c2occc2c(OC)c2c(C)c(C(=O)OCCN3CCOCC3)oc12 | 54% (inactive) |
| COc1cnn(-c2ccccc2)c(=O)c1SCc1ccc(Cl)c(Cl)c1 | 25% (inactive) |
| COc1ccc(/C=C/c2c[n+]([O-])ccc2[N+](=O)[O-])cc1 | 96% (active) |
| CS(=O)(=O)OCCCN(CCCOS(C)(=O)=O)c1ccc(C=Nc2ccc(-c3csc(COc4ccc(Br)cc4Br)n3)cc2)cc1 | 85% (active) |
| O=C(Nc1ccccc1-c1nn(C(=S)Nc2ccccc2)c(=S)n(C(=S)Nc2ccccc2)c1=O)C(F)(F)F | 88% (active) |
| Cc1ccc(N=C(N)NN=C(c2ccc(Cl)cc2)c2ccc(Cl)cc2)cc1 | 38% (inactive) |
| Cc1cccc(C)c1N1C(=O)C(=O)C(c2nc3ccccc3s2)/C(=N/NC(=O)c2ccccc2O)C1=O (stereo not given) | 34% (inactive) |

| Structure (SMILES) | growth inhibition |
| --- | --- |
| CN(C)CC1CC/C(=C\c2ccc(O)cc2)C1=O (stereo not given) | 92% (active) |
| CCCCCC=C(c1cc(Br)cc(C(=O)O)c1O)c1cc(Br)cc(C(=O)O)c1O | 94% (active) |
| CCS(CC)(CC)CC1CCCC2=CCC(P(=O)(c3ccccc3)c3ccccc3)CC21 (stereo not given) | -9% (inactive) |
| Cc1c[n+](=O)c2ccccc2n1[O-] | -6% (inactive) |
| O=C1CC(=S)NC(=S)N1 | -5% (inactive) |
| CC1=NN(C(=O)c2ccc(Cl)cc2)C(=O)C1N=Nc1ccc(S(=O)(=O)Nc2ncccn2)cc1 (stereo not given) | 20% (inactive) |
| COC(=O)c1cc(=O)n(-c2ccccc2OC)c(SC)n1 | 79% (active) |
| CCCCN(CCCC)Cc1ccc(NC(C(=O)c2ccccc2)c2ccccc2)cc1 (stereo not given) | 72% (active) |
| Cn1cc(/C=C/[N+](=O)[O-])c2ccc(OCc3ccccc3)cc21 | 11% (inactive) |
| O=C(c1ccc([N+](=O)[O-])cc1)N1CCCSC1=S | 31% (inactive) |
| CCCCCCCCC(=O)NCCN(CCN)C(=O)CCCCCCCC | 97% (active) |
| Cc1nc2sc3c(c2c2nnnn12)CCCC3 | 31% (inactive) |
| CCC(CC)(C(=O)Nc1ccc2c(c1)c(=O)c1ccccc1n2C)C(=O)Nc1ccc2c(c1)c(=O)c1ccccc1n2C | 92% (active) |
| Cc1ccccc1N1CCN(c2c3c(nc4ccccc24)CCCCC3)CC1 | 94% (active) |
| O=C(Nc1ccccc1)c1cc(Cl)ccc1O | 74% (active) |
| CCCCCCCCCCCCCCCCCCOP(=O)([O-])OC1CC[N+](C)(C)CC1 | 99% (active) |
| CN(C)c1ccc(C(O)(Cc2cccc(C#N)c2)c2ccc(N(C)C)cc2)cc1 | -70% (inactive) |
| CC(=O)N1CCC(Cc2ccccc2)CC1 | 91% (active) |
| O=[N+]([O-])c1ccc(-n2ncc3cccnc32)c([N+](=O)[O-])c1 | 100% (active) |
| CC(C)OC(=O)c1ccc(NCC2=CC(=O)C=CC2=O)cc1Cl | 99% (active) |
